Compound activity deposited in PubChem BioAssay by several laboratories.
Only some compounds are listed: those with a hit (about 3% of all), similar ones and a draw of the others.
aSyn 5UTR inh: 5' untranslated region of α-synuclein, MLPCN primary screen | alpha-synuclein 5'UTR reporter, inhibitor activity | hit rate 0.82% among 300,000 | AID 1813 | inhibition, % (tested at 7.5 µM); in the data active = inhibition above about 60%;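 note: H4 neuroglioblastoma cells stably carrying SNCA 5'UTR luciferase fusion; 0% = DMSO wells and 100% = positive control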
SKKanGAS inh: SKKanGAS growth inhibition. S. pyogenes SKKanGAS, kanamycin growth, BacTiter-Glo, 6 h. inhibition, % at 7.5 µM. hit rate 1.3% among 300,000. AID 1662;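 active = mean replicate score, as percent of positive control median, at least 50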;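 note: strain carries kanamycin resistance gene driven by streptokinase promoter and grows in 40 µg/ml kanamycin; loss of luminescence reflects streptokinase promoter inhibition or plain growth inhibition; 0% = median of DMSO wells and 100% = positive control at its reference dose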
KLF5 inh: kruppel-like factor 5 inhibition. DLD-1 KLF5 promoter-luciferase reporter, luminescence. inhibition, % at 5 µM. hit rate 0.23% among 290,000. AID 1700;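 active = inhibition above a per-plate limit of that plate's mean compound inhibition plus 3 SD, cut at about 60% in these data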;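 note: 0% = DMSO wells and 100% = LY294002 at 200 µM; higher means less KLF5 promoter-driven luciferase light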
CSC inhib: blocks cancer stem cells; hit rate 1.1% among 300,000; cancer stem cell-like cells viability, luminescence; inhibition, % at 7.5 µM; AID 2717; in the data active = inhibition above about 75%; tested in HMLE shEcad cells
IEC-6 cytotox: kills IEC-6 intestinal cells in KLF5 counter-screen. hit rate 0.78% among 290,000. AID 1825. inhibition, % at 5 µM. IEC-6 cytotoxicity, luminescence viability; in the data active = inhibition above about 22%;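 note: 0% = plate median of test compound wells and 100% = cytotoxic reference compound wells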
* hit, by the source's call; ? = inconclusive; . = not tested or not shown.

SMILES | aSyn 5UTR inh | SKKanGAS inh | KLF5 inh | CSC inhib | IEC-6 cytotox
COc1ccc(C(=O)Oc2ccc(F)cc2C(=O)/C=C/c2ccc(OC)c(OC)c2)cc1 | -52 | 1 | -11 | 4 | -8
CNc1nc(N)c([N+](=O)[O-])c(NC2CCCCC2)n1 | 45 | 5 | -27 | -16 | -1
COc1ccc(/C=N\n2nnc3ccccc32)cc1 | 73* | 6 | -111 | 1 | -5
CCCC(=O)NC(c1cccs1)c1cc(Cl)c2cccnc2c1O (centres undefined) | 99* | . | -13 | 11 | -1
CC(OC(=O)Cc1n[nH]c(=O)c2ccccc12)C(=O)Nc1ccc(Cl)cn1 (centres undefined) | 24 | 68* | -3 | 4 | 4
Cc1nnc(NC(=O)c2ccc(S(=O)(=O)N3CC(C)CC(C)C3)cc2)o1 (centres undefined) | -2 | 54* | 12 | 33 | -9
COc1ccc(C)cc1NCc1cc(=O)oc2cc(-c3ccccc3)c(O)cc12 | -48 | 39 | -4 | 39 | 2
CCCCCCCC/C=C\CCCCCCCC(=O)NCCO | . | . | . | -7 | .
Cc1nnc(NC(=O)c2ccc(S(=O)(=O)N3CCc4ccccc4C3)cc2)o1 | -6 | 0 | -5 | 25 | -7
Cc1cc(C(F)(F)F)c(C#N)c(SCC(=O)Nc2nc3ccccc3s2)n1 | -34 | 30 | -36 | 25 | 5
CCc1sc(C(=O)Nc2ncccc2C)cc1C | -67 | -6 | -5 | -10 | 1
CC1CCN(c2c(NCc3ccc(C(=O)N4CCc5ccccc54)cc3)c(=O)c2=O)CC1 | 88* | 8 | -14 | 55 | 0
Cc1ccc(OCCn2c(NC(=O)c3ccco3)nc3ccccc32)cc1 | 67* | 66* | -16 | -3 | -2
CC/S(C)=N/S(=O)(=O)c1ccc(C)cc1 (centres undefined) | 16 | 0 | -4 | . | 11
CC(C)(O)[C@@H]1CC[C@@](C)(C2CC[C@]3(C)C2[C@H](O)CC2[C@@]4(C)CC[C@H](O)C(C)(C)C4[C@@H](O[C@H]4O[C@@H](CO)[C@H](O)[C@@H](O)[C@@H]4O[C@@H]4O[C@H](CO)[C@@H](O)[C@H](O)[C@H]4O)C[C@]23C)O1 (stereo in doubt) | . | . | . | -13 | .
CO[C@H]1C=CO[C@@]2(C)Oc3c(C)c(O)c4c(O)c(c(C=NN5CCN(C)CC5)c(O)c4c3C2=O)NC(=O)C(C)=CC=C[C@H](C)[C@H](O)[C@@H](C)[C@@H](O)[C@@H](C)[C@H](OC(C)=O)[C@@H]1C | -18 | 106* | -5 | 8 | -2
COc1ccc(OC)c(-c2cc(C(=O)Nc3ccc(F)cc3F)no2)c1 | -2 | -2 | -53 | 18 | -13
S=C(Nc1ccccc1)Nc1nc2ccccc2n1CCOc1ccc(Br)cc1 | -44 | 6 | -7 | 107* | 4
COc1ccc(C(C)=O)cc1COc1cc(C)c(Cl)c(C)c1 | 11 | 50* | -155 | 1 | 1
CS(=O)(=O)N1CCC(Oc2ccccc2C(=O)N2CCNC(=O)C2)CC1 | -10 | -9 | -25 | -12 | 2
O=C(N/N=C/c1ccccc1Cl)c1n[nH]c2c1CCCC2 | 83* | 11 | -79 | 33 | 9
CCC1CSC(Nc2ccc(C(=O)/C=C/c3ccc(Oc4ccccc4)cc3)cc2)=N1 (centres undefined) | -88 | 35 | 4 | 56 | 3
COc1ccc(C(=O)N2CCCC(Nc3ccc(C)c(C)c3)C2)cc1F (centres undefined) | 4 | 51* | -30 | -4 | -6
CCOC(=O)c1c(-c2ccc(C)o2)csc1NC(=S)NC(=O)c1ccccc1Br | 26 | 7 | -11 | 35 | -6
ClC(Cl)c1nnc(-c2ccccc2)c(-c2c[nH]c3ccccc23)n1 | 2 | 11 | -41 | -2 | 7
SMILES | aSyn 5UTR inh | SKKanGAS inh | KLF5 inh | CSC inhib | IEC-6 cytotox
COc1ccc(C2CC(c3ccccc3)=NN2C(=O)c2cccs2)cc1 (centres undefined) | -92 | 59* | -47 | 13 | 0
Cc1noc(C)c1CSc1nc2ccccc2nc1NS(=O)(=O)c1ccc(Cl)cc1 | 15 | ? | -10 | 82* | 3
N#CC1=C(N)NC(SCc2ccc(Cl)cc2)=C(C#N)C12CCCCC2 | -1 | 21 | -11 | -23 | 9
NS(=O)(=O)c1cccc(NC(=O)CN2C(=O)C(=O)N(Cc3ccccc3)C2=O)c1 | . | . | . | -3 | .
Cc1cc(C)c(O)c(-c2cc(C(=O)Nc3ccc(S(=O)(=O)N4CCOCC4)cc3)[nH]n2)c1 | -3 | 32 | -16 | 88* | 6
Cc1cc(C)c(Nc2cc(S(=O)(=O)O)c(N)c3c2C(=O)c2ccccc2C3=O)c(C)c1 | . | . | 4 | 94* | 6
COc1cc(/C=C(\NC(C)=O)C(=O)N2CCCCC2)ccc1OC(C)=O | -30 | 1 | -22 | -7 | 6
Clc1ccc(OCCCNCc2ccccc2)c2ccccc12 | 20 | 21 | -16 | 110* | -1
COc1ccc(O)c(C(=O)CC(=O)c2ccc(F)cc2)c1 | 73* | 14 | -121 | 19 | -2
O=S(=O)(c1cnccc1N1CCN(CCO)CC1)N1CCCCC1 | 3 | 2 | -9 | -15 | -1
COc1ccc(-c2cn[nH]c2-c2ccc(OCC(=O)NN)cc2O)cc1 | 21 | 14 | -29 | 2 | -2
CN(CC(=O)Nc1ccccc1-c1ccccc1)Cc1ccccc1Cl | 17 | 38 | -20 | -9 | -8
Cc1ccc(N2C(=O)CC(Nc3ccc(Cl)c(S(=O)(=O)N(C)C)c3)C2=O)c(C)c1 (centres undefined) | -3 | 13 | 4 | -12 | 2
CCOC(=O)c1c(N)sc2c(OCC)c(Br)ccc12 | -24 | -5 | -12 | 79* | 0
O=C(Nc1nc2ccccc2n1CCOc1ccc(Cl)cc1)c1ccco1 | 58 | 90* | -8 | 24 | 2
COc1ccc(C(C(=O)NC(C)(C)C)N(Cc2cccnc2)C(=O)CCC(=O)Nc2cc(C)on2)cc1 (centres undefined) | 10 | 3 | -14 | . | 2
COc1ccc(NC(=O)c2cc(-c3ccc(C)c(C)c3O)n[nH]2)cc1Cl | -18 | 57* | -14 | 18 | 2
CCCN(CCC)CCNC(=O)C1CCN(Cc2nc(-c3ccc(Cl)cc3)oc2C)CC1 | -30 | 5 | 3 | 7 | 57*
CC(=O)Nc1nc2cc3c(cc2s1)OCO3 | -100 | -5 | -102 | 7 | 0
Cc1ccc2c(c1)c(N=O)c(O)n2Cc1ccc(Cl)cc1 | 4 | 43 | -5 | 104* | -10
C=CCC[C@H](Cc1ccc(F)cc1)C(=O)O[C@H](CNC(=O)[C@@H](CC=C)CC(=O)N(CCO)Cc1ccccc1)c1ccccc1 | . | . | . | 97* | .
Clc1ccc(Cn2ncc3c(NCc4ccccc4)ncnc32)c(Cl)c1 | 39 | 20 | -12 | 77* | 7
CCc1cccc2c(C(=O)CN3C(=O)NC4(CCc5ccccc54)C3=O)c[nH]c12 (centres undefined) | 31 | 14 | . | -6 | .
COc1ccc(Cn2c(-c3ccco3)nc3oc4ccccc4c(=O)c3c2=O)cc1 | -22 | ? | 4 | -3 | 0
Nc1cc(=O)[nH]c(SCC(=O)N2CCC(Cc3ccccc3)CC2)n1 | . | . | . | 4 | .
SMILES | aSyn 5UTR inh | SKKanGAS inh | KLF5 inh | CSC inhib | IEC-6 cytotox
O=C(O)CCCC(=O)N1N=C(c2ccccc2)CC1c1ccc2c(c1)OCO2 (centres undefined) | -1 | 11 | -20 | -8 | 4
Cc1cc(N=Nc2ccc(C)c(N=Nc3cc(C)c(N)cc3N)c2)c(N)cc1N | 12 | 15 | -53 | 30 | 5
Cc1ccc(NC(=O)CCC(=O)N/N=C/c2ccccc2O)cc1 | 16 | 7 | 5 | 7 | -1
CC(C)(C)NC(=O)CSc1nnc(C2CC2)n1-c1ccccc1 | 10 | -5 | -35 | 6 | -4
Cc1nc(SCCC(=O)O)c2cc(-c3ccccc3)sc2n1 | 67* | 5 | 32 | 23 | 5
Oc1cc(O)cc(-c2cc3ccc(O)cc3o2)c1 | 51 | 7 | . | -11 | .
COCCNC(=O)Cn1cc(/C=N/NC(=O)c2ccc(Oc3ccc(O)cc3)cc2)c2ccccc21 | 6 | 2 | 12 | 2 | 8
